According to the supplement of paper PMC10338343:
± gives the standard deviation. In all, about 5,500 sequences were measured (“pre-steady-state target cleavage rate”: median about 0.1, highest 2% from about 0.64 on). Only a selection was taken, and the highest values are over-represented in it overall.

system: MIWI (PIWIL1) piRISC loaded with piRNA #2 (30 nt); test: pre-steady-state target cleavage rate (min^-1); MIWI and MILI are mouse PIWI proteins and EfPiwi is from a freshwater sponge; tags in brackets are library labels; higher = faster piRNA-guided slicing of the target; details: guide: piRNA #2 5'p-UUAGGUAACCCAGUAGAUCCAGAGGAAUUC; auxiliary factor: 500 nM mouse GTSF1
Method: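 Cleave-'n-Seq: a library of target RNAs (target site embedded in constant flanks, ACAGCATTCCGCGTTAGTGATATCCG... 5' flank; DNA-blocked outside the site) at 0.1 nM was incubated with 1 nM active mouse MILI or MIWI piRISC (synthetic 5'-monophosphorylated piRNA guide) with or without 500 nM mouse GTSF1 at 33 °C for 1 min to 16 h. Uncleaved targets were sequenced and normalised to non-target controls, and the pooled three trials were fitted to a burst-and-steady-state model to give the pre-steady-state cleavage rate (min^-1; k3 is constrained to at most 1e-4). Sequence is the target site only; target names encode pairing extent (gX:gY) and contiguous / 1-mismatch / 2-mismatch / bulge geometry. Fits with R² ≤ 0 are excluded.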

Row | Sequence | pre-steady-state target cleavage rate
1 | CUUAAGGUCUGGAUCUACUGCGUUUCCUAA | 0.0557 ± 0.014
2 | CAAUUCCUCUCGAUCUACUGGGUUACCUUA | 0.69 ± 0.056
3 | CUAUUCCUCUCCUUCUACUGGGUUACCUAA | 0.569 ± 0.049
4 | CUUAACCUCUGGAUCUAGUCGGUUACCUAA | 0.0063 ± 0.0049
5 | CUUAAGGAGAGGUUCUACUGGGUUUCCUAA | 0.00421 ± 0.0042
6 | CUAUUCCUCUCGAUCUACUCGGUUACCUAA | 0.196 ± 0.017
7 | CAUUUCCUCUGGAUCUACUGGGUUACCUAA | 0.541 ± 0.059
8 | CUUUUCCUCUCGAUCUUCUGGGUUACCUAA | 0.63 ± 0.051
9 | CAAUACCUCAGGAUCUACUGGGUUACCUAA | 0.656 ± 0.061
10 | CUAUUCCUCUAGGAUCUACUGGGUUACCUAA | 0.278 ± 0.041
11 | CAAUACCUCUGGAUCUACUGGGUUACCUAA | 0.395 ± 0.06
12 | CUUAAGGUCUGCAUCUAGUGGGUUACCUAA | 0.0327 ± 0.0059
13 | GAAUUCCUCUGGUUCUACUGGGUUACCUAA | 0.678 ± 0.042
14 | CAAUUCGACUGGAUCUACUGGGUUACCUAA | 0.357 ± 0.05
15 | CUUUUCCUCUCGAUCUACUGGGUUACCAAA | 0.64 ± 0.048
16 | CAAUUCCUUGGAUCUACUGGGUUACCUAA | 0.45 ± 0.061
17 | CAAUUCCACUGGAUCUACUGCGUUACCUAA | 0.468 ± 0.067
18 | CUUAACGUCUCGAUCUACUGGGUUACCUAA | 0.357 ± 0.041
19 | CAAUUCCUCUCGAUCUUCUGGGUUACCUAA | 0.737 ± 0.059
20 | CUUAACCUCUGGAUCUACUGGGUUACUAA | 0.116 ± 0.018
21 | CAAUUCCUCUGGAACUACUGGGUUACGUAA | 0.517 ± 0.048
22 | CAAUUCCUCUGGUUCUACUGGGUUACGUAA | 0.688 ± 0.045
23 | CUAAUCCUCAGGAUCUACUGGGUUACCUAA | 0.55 ± 0.055
24 | CAUUUCCUCUGGAUCUACUGGGUUACGUAA | 0.622 ± 0.062

Row | Sequence | pre-steady-state target cleavage rate
25 | CUUAUCGUCUGGAUCUACUGGGUUACCUUA | 0.295 ± 0.066
26 | CAUUUCCACUGGAUCUACUGGGUUACCUAA | 0.478 ± 0.058
27 | CUUUUCCUCUUGGAUCUACUGGGUUACCUAA | 0.346 ± 0.033
28 | CAAUUCCUCGGAUCUACUGGGUUACCUAA | 0.47 ± 0.087
29 | CUUUUCCUCAGGAUCUACUGCGUUACCUAA | 0.524 ± 0.062
30 | CUAUUCCUCUGGUUCUACUGGGUUACGUAA | 0.629 ± 0.059
31 | GAAUUCCUCUGGAUCUACUGGCUAACCUAA | 0.0225 ± 0.0083
32 | CAAUUCCUCAGGAUCUACUGGGUAACCUAA | 0.336 ± 0.056
33 | GAAUACCUCAGGAUCUACUGGGUUACCUAA | 0.421 ± 0.043
34 | CUAUUCCUCUGGAUCUACUGCGUUACCUAA | 0.521 ± 0.065
35 | CUUAACCUCUGGUUCUACUGGCUUACCUAA | 0.112 ± 0.014
36 | CAAUUCCUCUCGAUCUACUGCGUUACCUAA | 0.907 ± 0.084
37 | CUUAAGGUCAGGAUCUACUGGGUAACCUAA | 0.00869 ± 0.0069
38 | CUUUUUCCUCUGGAUCUACUGGGUUACCUAA | 0.308 ± 0.046
39 | CUAUUCCUCUGGAUCUACUGGUUACCUAA | 0.104 ± 0.026
40 | GAAUUCCUCUGGAUCUACUCGGUUACGUAA | 0.155 ± 0.021
41 | CUUAACCUCUGGAUCUACUGGGUAAGCUAA | 0.05 ± 0.0099
42 | CUAUUCCUCACGAUCUACUGGGUUACCUAA | 0.659 ± 0.042
43 | CUUUUCCUCUGCAUCUACUGCGUUACCUAA | 0.49 ± 0.037
44 | CUAUUCCUCUCGUUCUACUGGGUUACCUAA | 0.75 ± 0.077
45 | CAAUUCCUCUGGAUCUACUGAGGUUACCUAA | 0.00648 ± 0.0048
46 | CAAUUCCUCUGGAUCUACUGGGUUUCCUUA | 0.281 ± 0.067
47 | CUAUUCCUCUGGAACUACUGGGUUACGUAA | 0.47 ± 0.031
48 | CUAUUCCUCUGGAUAUACUGGGUUACCUAA | 0.772 ± 0.057

Row | Sequence | pre-steady-state target cleavage rate
49 | CAAUUCCUCUGGAACUACUGGGUAACCUAA | 0.235 ± 0.035
50 | GUAUUCCUCUCGAUCUACUGGGUUACCUAA | 0.193 ± 0.044
51 | CAAUUCCUCCGGAUCUACUGGGUUACCUAA | 0.677 ± 0.096
52 | CUUAAGGUCUUGGAUCUACUGGGUUACCUAA | 0.291 ± 0.03
53 | CUUAUCCUCUGGAUCUACUGGGUUAUCCUAA | 0.413 ± 0.057
54 | CAAUUCCUCUGGAAGUACUGGGUUACCUAA | 0.651 ± 0.044
55 | GAAUUCCUCUCGAUCUACUGCGUUACCUAA | 0.691 ± 0.063
56 | CUUAAGGUCUGGAUCUACAGGGUUACCUUA | 0.0564 ± 0.011
57 | GAAUUCCUCGGAUCUACUGGGUUACCUAA | 0.432 ± 0.08
58 | GAAUUCCUCUCGAUCUACUGGGUUACGUAA | 0.581 ± 0.067
59 | GAAUUCCUCUGGAUCUACUGGGAUACCAAA | 0.192 ± 0.06
60 | CAAUUCCACUGGAUCUACUGGGUUAGCUAA | 0.223 ± 0.076
61 | CUUAAGGUCUGGAUCUACUGGGUUAGCCUAA | 0.185 ± 0.025
62 | CUUAAGGAGAGGAUCUACUGGGUUACCUAC [g2:g20:cont:t1C] | 0.0183 ± 0.0054
63 | CUAUUCCUCUGGUUCUACUGGGUUACCUUA | 0.371 ± 0.057
64 | GAAUUCCUCUGGUCUACUGGGUUACCUAA | 0.301 ± 0.059
65 | CUUAAGGUCUGGUUCUAGUGGGUUACCUAA | 0.0776 ± 0.014
66 | GAAUUCCUCAGGUUCUACUGGGUUACCUAA | 0.539 ± 0.049
67 | CUAUUCCUCUCGAUGUACUGGGUUACCUAA | 0.636 ± 0.045
68 | CAAAUCCUCUGGUUCUACUGGGUUACCUAA | 0.79 ± 0.044
69 | CUUAAGGAGUGGAUCAACUGGGUUACGUAA | 0.053 ± 0.014
70 | GAAUUCCUCUGGAUCUACUGGGUUACCUGAA | 0.735 ± 0.26
71 | CUAUUCCUCUCGAUCUACUGGGUUACCUAA | 0.734 ± 0.063
72 | CAAUUCCUCAGCAUCUACUGGGUUACCUAA | 0.437 ± 0.044

Row | Sequence | pre-steady-state target cleavage rate
73 | CUAUUCCUCUUGGAUCUACUGGGUUACCUAA | 0.433 ± 0.046
74 | CAAUUCCUCACGAUCUACUGGGUUACCUAA | 0.784 ± 0.05
75 | CAAUACCUCUGGAUCUACUGCGUUACCUAA | 0.488 ± 0.063
76 | CAAUUCCUCAGGUUCUACUGGGUUACCUAA | 0.709 ± 0.054
77 | CAAUUCCUCUGGAUCUACUGGGUUACCAUA | 0.518 ± 0.076
78 | CAAUUCCUCAGGAUCUACUGGGUUACCUAA | 0.695 ± 0.062
79 | CUUUUCCUCUGGAUCUACUGGGUUACGUUA | 0.374 ± 0.044
80 | CUAUUCCUGACGAUCUACUGGGUUACCUAA | 0.133 ± 0.023
81 | GAAUUCCUCUGGAAGUACUGGGUUACCUAA | 0.511 ± 0.047
82 | CUUAUCCUCUGGAUCUUCUGGGAUACCUAA | 0.144 ± 0.025
83 | CAAUUCCUCUGGAUCUACUGGGAUACCUUA | 0.219 ± 0.046
84 | GAAUACCUCUGGAUCUACUGCGUUACCUAA | 0.456 ± 0.04
85 | CUUAAGGAGUGGAUCUACUGGGUUACCGAA | 0.0437 ± 0.018
86 | CUUAUCCUCUGGAUCUACUGAGUUACCUAA | 0.779 ± 0.05
87 | CUUAUCCUCUGGAUCUUCUGGGUUACGUAA | 0.45 ± 0.055
88 | CUUAUCCUCGUGGAUCUACUGGGUUACCUAA | 0.161 ± 0.032
89 | GAAAUCCUCUGGAUCUACUGGGUUACGUAA | 0.532 ± 0.058
90 | CUUAACCUCUGGAUCUACUGGGUUACCGUAA | 0.155 ± 0.019
91 | CUUAUCCUCUGGAUCUACAGGGUUUCCUAA | 0.119 ± 0.02
92 | CAAUUCCUCUGGAUCUACAGGGUUAGCUAA | 0.157 ± 0.054
93 | GAAUUCCUCUGGAUCUACUGGCAUACCUAA | 0.00471 ± 0.003
